We go through 40 compounds from PubChem BioAssay (EPA / NIEHS).

Results filed as inconclusive are left out. The source made the active and inactive calls. Rule for the calls: active = hit-call score of the fitted dose curve at least 0.9, where 1 is the maximum; inconclusive = response in the unintended direction; inactive = score below 0.9.

By AC50 is commonly meant the midpoint of the concentration-response curve, whichever way the signal moves.

Read-out in this assay: Cytochrome P450 2B6 (Homo sapiens) (UniProt P20813)
The experiment in a line: CLD_CYP2B6_24hr: CellzDirect (CLD) Gene Expression Assay for xenobiotic metabolism (CYP2B6) at 24 hours (AID 2283686). Here is the method:
CLD_24hr is a cell-based, multiplexed-readout assay that uses hepatocyte, a human liver primary cell, with measurements taken at 24 hours after chemical dosing in a 96-well plate.CLD_CYP2B6_24hr is one of 16 assay component(s) measured or calculated from the CLD_24hr assay. It is designed to make measurements of mRNA induction, a form of inducible reporter, as detected with chemiluminescence signals by Quantitative Nuclease Protection Assay (qNPA) technology.Data from the assay component CLD_CYP2B6_24hr was analyzed at the endpoint, CLD_CYP2B6_24hr, in the positive analysis fitting direction relative to DMSO as the negative control and baseline of activity. Using a type of inducible reporter, gain-of-signal activity can be used to understand changes in the reporter gene as they relate to the gene CYP2B6. Furthermore, this assay endpoint can be referred to as a primary readout. To generalize the intended target to other relatable targets, this assay endpoint is annotated to the cyp intended target family, where subfamily is xenobiotic metabolism.
Human hepatocyte cultures were treated daily for two consecutive days with fresh dosing solutions containing appropriate concentrations of the 320 ToxCast chemicals (chemical identities were blinded to CellzDirect and other ToxCast collaborators), vehicle control (0.2% DMSO), and positive control inducers as summarized in Table 1. Due to the large number of treatment groups and chemicals examined, the ToxCast chemicals were divided into two groups (spanning two independent cultures of hepatocytes from separate donor preparations (Hu778: ToxCast plates 1 and 2; Hu776: ToxCast plates 3 and 4). Each preparation of human hepatocyte cultures was treated with respective vehicle control, medium only control, set of six positive controls/reference chemicals for the five hepatic receptor pathways, and a subset of eight of the ToxCast chemicals (indoxacarb, pyrithiobac-sodium, norflurazon, cyhalofop-butyl, methomyl, thiram, acetochlor, and propiconazole). These replicate data, coupled with internal replicates designed within the blinded ToxCast chemical library, provided additional data to evaluate interindividual differences between hepatocyte preparations and their potential impact on chemical profiles.Cell morphology and integrity were evaluated using phase-contrast microscopy as an indicator of hepatocyte cell health (Tyson & Green, 1987). Cultures for each treatment group (i.e., media, vehicle [0.2% DMSO], positive control inducers [multiple concentrations], and the ToxCast chemicals [multiple concentrations]) were observed and cell morphology was assessed relative to vehicle control cultures at each harvest time point (0, 6, 24, or 48 h). […] Images were evaluated at the conclusion of the study to assess changes in cell integrity and account for the effects of chemical exposure on uncharacteristic changes in concentration-dependent gene expression profiles. The results from these determinations of apparent cytotoxicity were annotated (yes/no) alongside the corresponding qNPA data for reference.At the conclusion of each treatment period, hepatocyte cultures (96-well) were washed with 1 volume of HBSS, lysed by addition of 25 ul ArrayPlate lysis buffer (HTG, Tucson, AZ), and 70 ul/well of Denaturation Oil, denatured by incubation at 95C for 10 min, and frozen at approximately -70C until analysis by nuclease protection assay (qNPA) (Roberts et al., 2007). For qNPA analysis, cell lysates were thawed at 50C for approximately 30 min, qNPA probes were added, and samples were incubated at 95C for 10 min to begin the detection process by denaturing the target RNA, dissociating the duplexes and secondary structure hybridization. At the conclusion of the hybridization period, S1 nuclease reagent was added to each sample to digest all nonprotected nucleotides at 50C for 60-90 min. […]
Take `CN(C)NC(=O)CCC(=O)O`: the call was inactive. Regarding `CCOP(=S)(OCC)SCCSCC`, the concentration at half-maximal activity (AC50) is 3.91 µM (active). The same measure, in the same setting: for `CNc1cnn(-c2cccc(C(F)(F)F)c2)c(=O)c1Cl` the value was 6.64 µM (active); for `CCCSP(=O)(OCC)Oc1ccc(Br)cc1Cl` (stereo not given), 6.22 µM (active).

Regarding `CCOP(=O)(NC(C)C)Oc1ccc(SC)c(C)c1` (stereo not given), the AC50 was 6.17 µM (active).

For the compound `CC(C)N(C(=O)SCC(Cl)=C(Cl)Cl)C(C)C`, the AC50 is 20 µM (active). Take `COP(=O)(OC)OC(Br)C(Cl)(Cl)Br` (stereo not given): the call was inactive.

As for `CN1COCN(Cc2cnc(Cl)s2)C1=N[N+](=O)[O-]`, the result was inactive.

For the compound `CCOP(=O)(SC(C)CC)N1CCSC1=O` (stereo not given), the AC50 is 3.26 µM (active). On to `C#CC(C)(C)NC(=O)c1cc(Cl)cc(Cl)c1`, for which the call was inactive.

In the case of `CNC(=O)ON=C(SC)C(=O)N(C)C`, the compound was called inactive. For `CCC(=O)Nc1ccc(Cl)c(Cl)c1`, the AC50 was 3.95 µM (active).

For `CCOP(=S)(OCC)Oc1ccc([N+](=O)[O-])cc1`, the AC50 is 0.828 µM (active). Same read-out and setting: for `CCOC(=O)COc1cc(-c2nn(C)c(OC(F)F)c2Cl)c(F)cc1Cl` the value was 20 µM (active).

On to `CC[C@H](C)[C@H]1O[C@]2(C=C[C@@H]1C)C[C@@H]1C[C@@H](C/C=C(\C)[C@@H](O[C@H]3C[C@H](OC)[C@@H](O[C@H]4C[C@H](OC)[C@@H](NC)[C@H](C)O4)[C@H](C)O3)[C@@H](C)/C=C/C=C3\CO[C@@H]4[C@H](O)C(C)=C[C@@H](C(=O)O1)[C@]34O)O2`, for which the compound was called inactive. `CCc1cccc(CC)c1N(COC)C(=O)CCl`: the AC50 is 2.69 µM (active). Turning to `CC(=NC#N)N(C)Cc1ccc(Cl)nc1`, the call was inactive. On the same count and under the same terms, for `CCc1cnc(C2=NC(C)(C(C)C)C(=O)N2)c(C(=O)O)c1` (stereo not given) the value was “inactive”; for `CCC(=NOC/C=C/Cl)C1=C(O)CC(C2CCOCC2)CC1=O` (stereo not given), “inactive”. Still for that read-out and setting: in the case of `O=C(O)c1cc(Oc2ccc(C(F)(F)F)cc2Cl)ccc1[N+](=O)[O-]` it was “inactive”.

In the case of `CCC(CC)Nc1c([N+](=O)[O-])cc(C)c(C)c1[N+](=O)[O-]`, the AC50 is 11.4 µM (active).

`CSC1=N[C@@](C)(c2ccccc2)C(=O)N1Nc1ccccc1`: the compound was called inactive.

For `Nc1nc(N)nc(NC2CC2)n1`, the compound was classed as inactive.

For `CCCOc1nn(C(=O)NS(=O)(=O)c2ccccc2C(=O)OC)c(=O)n1C`, the call was inactive. `CC(C)=CC1C(C(=O)OCN2C(=O)C3=C(CCCC3)C2=O)C1(C)C` (stereo not given): the AC50 was 7.4 µM (active). `CON=C(C(=O)OC)c1ccccc1CON=C(C)c1cccc(C(F)(F)F)c1`: the AC50 was 20 µM (active). `N#CSCSC#N`: the compound was classed as inactive. Consider `CCNc1nc(Cl)nc(NC(C)(C)C#N)n1`, for which the AC50 was 3.69 µM (active). The same measure, in the same setting: for `Cc1cc(C2CC2)nc(Nc2ccccc2)n1` the value was 3.97 µM (active). Turning to `CCCOCC(=Nc1ccc(Cl)cc1C(F)(F)F)n1ccnc1`, the compound was called inactive. Same read-out and setting: for `CC(C)[C@H](C(=O)O[C@H](C#N)c1cccc(Oc2ccccc2)c1)c1ccc(Cl)cc1` the value was “inactive”. Take `C[Si](Cn1cncn1)(c1ccc(F)cc1)c1ccc(F)cc1`: the AC50 is 0.179 µM (active).

For the compound `CSc1nc(NC(C)C)nc(NC(C)C)n1`, the AC50 is 2.99 µM (active). As for `COP(=O)(NC(C)=O)SC` (stereo not given), the call was inactive. Still for that read-out and setting: for `COc1cc(OC)nc(Sc2cccc(Cl)c2C(=O)O)n1` the value was “inactive”; for `CCCCOC(=O)[C@@H](C)Oc1ccc(Oc2ccc(C#N)cc2F)cc1`, “inactive”. `CCCCN(CC)c1c([N+](=O)[O-])cc(C(F)(F)F)cc1[N+](=O)[O-]`: the AC50 was 7.3 µM (active).

Turning to `CN(C)[C@@H]1C(=O)C(C(N)=O)=C(O)[C@@]2(O)C(=O)C3=C(O)c4c(O)cccc4[C@@](C)(O)[C@H]3[C@H](O)[C@@H]12`, the call was inactive.

Consider `CCOP(=S)(OCC)OC(Cl)C(Cl)(Cl)Cl` (stereo not given), for which the AC50 is 0.201 µM (active).

Turning to `CNC(=O)Oc1cccc2c1OC(C)(C)O2`, the half-maximal activity concentration (AC50) is 20 µM (active).
